USP8 block: inhibitors of human USP8 deubiquitinase; purified USP8, Ub-rhodamine cleavage fluorescence, 30 min; inhibition, % at 20 µM; 47,000 tested, 4.2% active; AID 1645853, 2021
USP17 inh: inhibitors of human USP17 deubiquitinase; 47,000 tested, 6.5% active; Ubiquitin carboxyl-terminal hydrolase 17-like protein 5 (Homo sapiens), A8MUK1; inhibition, % at 50 µM; purified USP17, Ub-rhodamine cleavage fluorescence, 3 h
USP10 inh: inhibitors of human USP10 deubiquitinase; Ubiquitin carboxyl-terminal hydrolase 10 (Homo sapiens), Q14694; 47,000 tested, 1.1% active; inhibition, % at 20 µM; purified USP10, Ub-rhodamine fluorescence, 60 min
USP28 block: inhibitors of human USP28 deubiquitinase; inhibition, % at 25 µM; 47,000 tested, 3% active; Ubiquitin carboxyl-terminal hydrolase 28 (Homo sapiens), Q96RU2; purified USP28, Ub-rhodamine cleavage fluorescence, 30 min
Target sequence (Q96RU2 whole entry, looked up): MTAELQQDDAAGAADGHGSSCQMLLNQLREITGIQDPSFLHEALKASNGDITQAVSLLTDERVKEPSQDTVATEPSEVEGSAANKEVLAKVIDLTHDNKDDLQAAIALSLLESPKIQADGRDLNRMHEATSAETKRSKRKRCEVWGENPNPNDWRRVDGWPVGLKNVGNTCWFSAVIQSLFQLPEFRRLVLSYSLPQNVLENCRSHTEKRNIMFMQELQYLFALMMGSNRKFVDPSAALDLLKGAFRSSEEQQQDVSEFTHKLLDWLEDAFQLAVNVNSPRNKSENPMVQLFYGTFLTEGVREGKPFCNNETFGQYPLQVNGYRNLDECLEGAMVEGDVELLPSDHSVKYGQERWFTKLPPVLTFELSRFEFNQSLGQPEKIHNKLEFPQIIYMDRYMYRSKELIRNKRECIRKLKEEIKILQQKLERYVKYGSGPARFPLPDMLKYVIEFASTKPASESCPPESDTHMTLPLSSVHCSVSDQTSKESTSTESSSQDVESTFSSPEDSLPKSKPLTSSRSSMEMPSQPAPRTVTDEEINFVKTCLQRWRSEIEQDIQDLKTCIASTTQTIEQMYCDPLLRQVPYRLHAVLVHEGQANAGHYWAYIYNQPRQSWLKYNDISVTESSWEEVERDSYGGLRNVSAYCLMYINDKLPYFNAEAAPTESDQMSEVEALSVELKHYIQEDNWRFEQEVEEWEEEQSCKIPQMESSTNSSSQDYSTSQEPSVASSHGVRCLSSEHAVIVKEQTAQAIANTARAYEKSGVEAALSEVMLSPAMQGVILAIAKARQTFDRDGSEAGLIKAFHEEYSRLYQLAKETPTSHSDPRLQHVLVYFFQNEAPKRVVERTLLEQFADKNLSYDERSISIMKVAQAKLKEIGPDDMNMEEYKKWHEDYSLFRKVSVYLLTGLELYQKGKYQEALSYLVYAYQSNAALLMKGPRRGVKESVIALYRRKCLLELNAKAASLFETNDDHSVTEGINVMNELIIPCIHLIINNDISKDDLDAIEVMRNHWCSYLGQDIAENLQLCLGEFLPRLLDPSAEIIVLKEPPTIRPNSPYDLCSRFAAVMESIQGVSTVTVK
USP30 block: inhibitors of human USP30 deubiquitinase; Ubiquitin carboxyl-terminal hydrolase 30 (Homo sapiens), Q70CQ3; purified USP30, Ub-rhodamine cleavage fluorescence; inhibition, % at 25 µM; 47,000 tested, 5.3% active; AID 1645860, 2021
Active calls of the source: *; i = inactive; · = no result shown. Shown are actives, neighbours in structure and some others; about 14% of the full set was active somewhere. Rule as the data show it: active = inhibition above about 30%; inactive = the rest.

SMILES	USP8 block	USP17 inh	USP10 inh	USP28 block	USP30 block
Cc1[nH]c2ccccc2c1C(=O)CSc1ncnc2sc3c(c12)CCC3	-5	-6	-3	-4	-31
CCn1c(SCC(=O)N2c3ccccc3CC2C)nnc1-c1ccc2c(c1)OCCO2 (configuration not stated)	-3	21	0	3	73*
CC1CCN(c2ccc3nnc(CCC(=O)NCCN4CCCC4)n3n2)CC1	-9	-17	-3	-12	-23
Cc1nc2c(-c3ccncc3)nsc2c(=O)n1CC(=O)Nc1ccccc1F	0	46*	-12	-67	-332
CC(NC(=O)c1ccc(CS(=O)(=O)c2ccc(Cl)cc2)o1)c1ccccc1 (configuration not stated)	14	0	-1	8	0
O=C1c2c(O)ccc(O)c2C2(Oc3cccc4cccc(c34)O2)C2OC12 (configuration not stated)	39*	97*	14	72*	89*
COc1cccc(-c2cc(C(F)(F)F)c3c(-c4ccccc4)nn(-c4ccccc4)c3n2)c1	-5	-29	-5	-16	-30
O=c1[nH]c2ccc(NCc3ccccc3OCc3ccc(Cl)cc3)cc2[nH]1	-148	27	11	37*	31*
Cc1noc(C)c1-c1ccc(S(=O)(=O)Nc2ccccc2)cc1	29	8	3	12	30*
Cc1ccc(C)c(S(=O)(=O)N2CCN(c3nc(-c4cccs4)nc4ccccc34)CC2)c1	-47	14	2	6	31*
O=C1CCSc2c1cccc2C(=O)Nc1cccc(C(F)(F)F)c1	14	5	1	12	7
COc1cc(CNc2cccc(-c3nc4ncccc4o3)c2)ccc1OCC(N)=O	16	11	-2	0	-18
O=C(CSc1nnnn1-c1ccccc1)Nc1ccccc1	10	51*	5	15	46*
COCCN1C[C@@H]2C(=O)N(C)C3(CCN(C(=O)NCCc4ccccc4)CC3)[C@@H]2C1	-3	-7	-2	·	·
Cc1cc(C)c(COc2ccc3c(c2C)OC(C)(C)CC3=O)c(C)c1	20	21	8	12	30*
O=C(CSc1ccc2nnc(-c3ccc(Cl)cc3)n2n1)c1ccccc1	-16	12	1	-1	14
Cn1c(=O)c2ccc(C3CCCCN3C(=O)c3ccncc3)nc2n(C)c1=O (configuration not stated)	1	-6	5	-12	-3
Cc1ccccc1-n1c2c(c(=O)[nH]c1=O)CN(C1CCCCC1)CN2	12	15	0	12	30
CCn1c(C2CCN(S(=O)(=O)c3ccc4c(c3)CC(=O)N4C)C2)nc2cccnc21 (configuration not stated)	-3	-3	-4	-16	-8
O=C(NC1CCCC1)c1ccc2noc(-c3ccc(Cl)cc3)c2c1	-1	39*	0	-11	-36
CS(=O)(=O)N1CCCc2cc(C(=O)Nc3ccc4c(c3)OCO4)ccc21	15	4	4	85*	12
C[C@H](NC(=O)[C@@H]1CCCN1C(=O)[C@H](Cc1ccccc1)n1c(=O)[nH]c2ccccc2c1=O)C(=O)O	-3	0	2	-2	1
Cc1ccnc2nc(C(=O)Nc3nc4c(s3)CCCC4)nn12	-6	0	-4	-11	-9
C=Cc1ccc(Cn2cc(S(=O)(=O)N3CCOCC3)ccc2=O)cc1	13	57*	2	14	-44
COc1ccc(-c2noc([C@@H]3C[C@H](NC(=O)c4ccccc4)CN3C)n2)cc1	-6	-64	0	-5	-47
SMILES	USP8 block	USP17 inh	USP10 inh	USP28 block	USP30 block
COc1cnc(CSc2ncccn2)cc1OCC(=O)Nc1ccccc1F	-48	-6	4	-10	-296
COc1ccccc1-c1nc(C2CC(=O)N(c3ccccc3)C2)no1 (configuration not stated)	-15	-11	0	-4	2
COC(=O)c1cc2c(ccn2-c2ccc(F)cc2)n1CC(=O)NC1CCCCC1	34*	9	16	6	14
O=C(Cn1c(Cc2ccccc2)nc2ccccc21)N1CCc2ccccc21	49*	26	-3	5	32*
Cc1nc(-c2ccccn2)sc1C(=O)Nc1ccc(F)cc1	1	0	0	·	·
Cc1ccc2[nH]c(=O)c(-c3noc(CCC(=O)NC4CCCC4)n3)cc2c1	6	-67	8	-31	-60
O=C(NCc1ccncc1)C1CCCN(c2ncnc3nc[nH]c23)C1 (configuration not stated)	2	1	-2	-1	6
O=C(COc1ccc(N2CC(C(=O)NCc3ccccc3)CC2=O)cc1)Nc1ccccc1Cl (configuration not stated)	59*	56*	49*	12	52*
Cc1ccc2nc(-c3ccccc3O)c(NCCc3ccccc3)n2c1	80*	16	7	6	-12
Fc1ccc(-c2cnc(N3CCN(c4ccccn4)CC3)nc2)cc1	17	19	-6	8	31*
CC(=O)c1cccc(NC2=NS(=O)(=O)C(c3ccc(F)cc3)=C2C)c1	9	2	12	-9	0
CC(=O)c1ccc(N(C(=O)c2cccc(C)c2C)c2nc3ccccc3s2)cc1	-20	-7	1	-7	-3
O=C(CSc1ncnc2c1oc1ccccc12)NCCc1ccccc1	3	64*	7	15	36*
O=C(Nc1nnc(C2CCCCC2)s1)c1cc(Cl)ccc1Cl	6	19	14	14	23
O=C(c1cnccn1)N1CCC[C@@]2(C[C@@H](Oc3ccc(Cl)cc3)CO2)C1	18	10	4	13	25
Cc1cc(NC(=O)CSc2nccn2-c2ccc(F)cc2)no1	-2	1	0	5	13
O=C(CC1C(=O)Nc2nc(-c3ccccc3)nn21)Nc1ccccc1 (configuration not stated)	1	2	2	-9	-8
Cc1ccc2c(c1)N(Cc1ccc(Cl)cc1)C(=O)CCS2	11	24	7	27	30*
CCc1ccc(OCCn2c(CCNC(=O)C3CCCCC3)nc3ccccc32)cc1	69*	6	28	17	27
N[C@@H](Cc1ccccc1)C(=O)N1CCC2(CC1)CN(C(=O)c1ccc(Cl)cc1)CCO2	-271	46*	1	45*	68*
COc1cccc2c(=O)n(CC(=O)N3CCOCC3)ccc12	17	4	-13	4	2
Cc1ccc(-c2nc(Cn3cnc4ccccc4c3=O)cs2)cc1	37*	37*	15	33*	58*
COc1cccc2cc(C(=O)Nc3nc4c(s3)COCC4)oc12	-23	3	-1	7	-8
O=C(CSc1nc(-c2ccccc2)c2ccccc2n1)NCCc1ccccc1	4	31*	10	29	18
Cc1cc(C)n(CC(=O)NCc2ccc(F)cc2F)c1-c1nc(C2CC2)no1	16	31*	2	14	33*
CN1[C@@H](CCC(=O)NCc2ccccc2)CNC(=O)[C@@H]2[C@H]1CCN2CC1CC1	13	3	-1	6	12
